From PubChem BioAssay AID485298 (National Center for Advancing Translational Sciences (NCATS), 2010) come the findings set out here.

“And” between values parts separate entries of the source, which are not always exact repeats. Identical values can stand only once. In all, about 320,000 compounds went through this assay and about 740 (0.23%) were called active. Where a call stands in place of a potency, no number is given. Inconclusive results (about 2%) are left out. The call rests on the fitted dose curve; in most records, active means well fitted activation curve with a large enough effect; inconclusive means small, poorly fitted or top-dose-only effect; inactive means no such curve, though single readings can be large or run the other way. For the sample, actives were picked, then their nearest neighbours and some compounds at random. Where a structure was tested more than once in an assay, its records may differ in their call.
Potency means the concentration at half of the fitted maximal effect.

A short description of the assay: qHTS Assay for Small Molecule Inhibitors of Mitochondrial Division or Activators of Mitochondrial Fusion. Further: nearly all actives have a fitted effect of over 45% in size. The following applies: S. cerevisiae fusion-defective mutant growth rescue, CellTiterGlo 48 h; series mostly up to 46.1 µM. The text has this:
NIH Chemical Genomics Center [NCGC] NIH Molecular Libraries Probe Production centers Network [MLPCN] MLPCN Grant: MH081279-01 Assay Submitter (PI): Jodi M. Nunnari NCGC Assay Overview: The budding yeast S. cerevisiae is a powerful system to study mitochondrial fusion. Unlike other organisms, yeast cells without functional mitochondrial DNA (mtDNA) can be propagated and studied as long as they maintain a mitochondrial compartment and are provided with a fermentable carbon source. When mitochondrial fusion is blocked in yeast, mitochondrial tubules rapidly fragment and division continues unopposed. Under conditions where fusion is compromised in mammalian cells, nearly identical changes in mitochondrial structure have been observed. Thus, these findings indicate that steady state mitochondrial structure in cells is a characteristic and specific indicator of fusion activity. Mounting evidence has pointed to a connection between mitochondrial dynamics and apoptosis in mammalian cells. These studies indicate that in mammalian cells mitochondrial dynamics are more integrated into cellular processes than in yeast cells and have evolved not only to distribute the organelle but also to aid in the regulation of cellular homeostasis. Mitochondrial fusion proteins attenuate apoptosis by inhibiting the release of cytochrome c from mitochondria, in part by controlling cristae structures. Thus, small molecules that inhibit mitochondrial […] may promote apoptosis and potentially act as novel chemotherapeutics and stimulation of apoptosis has become an attractive target of anti-cancer therapies. To identify inhibitors of mitochondrial division, we exploit the growth phenotypes of mitochondrial fusion-defective mutants. The temperature sensitive fusion alleles, such as fzo1-1 and mgm1-5, cause mitochondrial membranes to fragment in cells under non-permissive conditions and cells lose mtDNA, and are unable to grow in the presence of non-fermentable carbon source glycerol. Inhibiting mitochondrial division rescues growth. We have developed and optimized a luminescence cell viability assay in 1536 well format for the identification of inhibitors in the yeast mitochondrial fusion-defective assay.
The yeast glycerol stocks where kindly supplied by the laboratory of Dr. Jodi Nunnari, University of California, Davis. All yeast glycerol stock solutions were stored in single use aliquots at -80C. The CellTiterGlo luminescence reagent, containing luciferase and luciferin, were purchased from Promega, and the reagents were stored according to manufacturer's instructions. The Buffer components for the YPEG yeast growth medium were purchased from Sigma-Aldrich (St. Louis, MO). YPEG growth medium: 1% (w/v) yeast extract, 2% (w/v) Bacto-peptone, 3% Ethanol, 3% glycerol, 0.4mM Tryptophan, 0.36mM Adenine. qHTS Assay Protocol: 1.#Dispense 2.5 ul yeast growth medium per 1536 well plate. 2.#Transfer 23 nl per well of compound to plate. 3.#Dispense 2.5 ul yeast solution at appropriate seeding density per well. 4.#Incubate for 48 hours at 37C. 5.#Dispense 5 ul of CellTiterGlow solution per well. 6.#Incubate at ambient for 10 minutes. 7.#Read using bio-luminescence protocol on Viewlux.
In general terms: In qHTS, concentration-response curves come from the screen itself.
For the compound `CS(=O)(=O)N1CCN=C1SCc1ccc(F)cc1`, the Potency result is “inactive”.
The value for `CCc1ccc[n+](-c2nc([O-])sc2C=O)c1` was “inactive”; that for `O=S(=O)(NC1CCN(S(=O)(=O)c2ccc3c(c2)OCCO3)CC1)c1c(F)cccc1F` was “inactive”.
The same measure for `Cn1cc(CCC(=O)NCc2ccc3c(c2)OCO3)c2ccccc21`: “inactive”; for `O=C(C(NS(=O)(=O)c1cccc2nsnc12)c1ccccc1)N1CCN(c2ccccc2)CC1` (configuration not stated): 17.8 µM (active); for `COc1ccc(Nc2nc(-c3cccnc3)nc3ccccc23)cn1`: “inactive”.
The value for `O=C(O)C(NS(=O)(=O)c1cccc2nsnc12)c1ccccc1` (configuration not stated) was “inactive”; that for `O=C(CN1C(=O)S/C(=C\c2ccccc2F)C1=O)NCCCn1ccnc1` was “inactive”.
Take `COc1cccc(/C=C2\Sc3ccc(C(=O)NCC4CCCO4)cc3N(C)C2=O)c1` (configuration not stated): the Potency was 17.8 µM (active).
The same measure for `CCOc1ccccc1NC(=O)CCn1cnnn1`: “inactive”; for `COc1ccc(OC)c(C(=O)NC(CC(N)=O)c2ccc(N3CCC(N4CCCCC4)CC3)c([N+](=O)[O-])c2)c1` (configuration not stated): “inactive”.
Consider `Cc1ccc(S(=O)(=O)N2CCCC(C(=O)N3CCN(C)CC3)C2)cc1` (configuration not stated), for which the Potency entry is “inactive”.
The same measure for `Oc1cc2c(cc1O)CN(C(=S)NCCc1ccc(Cl)cc1)CCC2`: “inactive and 18.4 µM (active)”; for `CC(C)Nc1ncnc2c1nnn2Cc1ccccc1`: “inactive”.
The value for `COC(=O)COc1ccc(C2NC(=O)NC(C)=C2C(=O)NCc2ccccc2)cc1OC` (configuration not stated) was “inactive”.
`CCC(C)(C)n1nnnc1CN1CCN(c2nc3ccc(C)cc3cc2C#N)CC1`: the Potency entry was “inactive”.
The value for `CCN(C(=O)CN1CCN(Cc2ccccc2)CC1)c1c(N)n(Cc2ccccc2)c(=O)[nH]c1=O` was “inactive”; that for `CCOC(=O)N1CCN(C(=O)COC(=O)c2cccc(S(C)(=O)=O)c2)CC1` was “inactive”.
The value for `COc1cc2ccccc2cc1C(=O)Nc1ccccc1C` was “inactive”; that for `Nc1c(C(=O)OCC(=O)Nc2ccc(OC(F)F)cc2)[nH]c(=O)[nH]c1=O` was “inactive”.
`CCCC(C)C(=O)OCC(=O)Nc1c(Br)cc(C)cc1Br` (configuration not stated): the Potency result is “inactive”.
The same measure for `CC(=O)Nc1cccc(Nc2nc(-c3cccs3)nc3ccccc23)c1`: “inactive”; for `O=C(/C=C/c1ccccc1)Oc1coc(CSc2ncccn2)cc1=O`: “inactive”; for `CCc1ccc(Nc2ncc3c(n2)CC(c2ccco2)CC3=O)cc1` (configuration not stated): 11.2 µM (active).
The value for `O=C(CCCCCN1C(=O)c2cccc3cccc(c23)C1=O)NCc1ccco1` was “inactive”.
The same measure for `CC(=O)Nc1ccc(C(=O)Nc2cccc(S(=O)(=O)NC3=NCCC3)c2)cc1`: “inactive”; for `CCOc1ccc(/C=N/OCC(=O)NCc2cccs2)cc1`: “inactive”; for `CC(C)C(=O)Nc1ccc2c3c(cccc13)CC2`: “inactive”.
For `COc1ccccc1CN1CCCC(N2CCN(c3ccc(F)cc3)CC2)C1` (configuration not stated), the Potency entry is “inactive”.
The value for `NS(=O)(=O)c1cccc(NC(=O)CSc2nc3ccccc3n2-c2ccccc2)c1` was “inactive”; that for `O=C1c2cccc3cccc(c23)C(=O)N1CCCCCc1n[nH]c(=S)o1` was “inactive”.
The value for `Cc1ccc(C(=O)NC(=S)Nc2ccc3[nH]c(=O)[nH]c3c2)cc1C` was “inactive”.
The same measure for `Oc1ccc(Cn2cc[nH]c2=S)cc1`: “inactive”; for `Cc1ccc(-n2c(SCC(=O)Nc3ncc(Cl)cc3Cl)nc3ccccc32)cc1`: 15.8 µM (active).
With `Fc1ccc(Cn2nnnc2C(c2cccs2)N2CCCCCC2)cc1` (configuration not stated), the Potency result is “inactive”.
For `O=C(Nc1ccccc1-c1ccccc1)c1ccccc1[N+](=O)[O-]`, the Potency result was “inactive”.
Take `O=C(CNC(=O)c1ccc(F)cc1)c1ccccc1`: the Potency result was “inactive”.
In the case of `Cn1c(=O)c2c(n3c4ccccc4nc13)NC(=O)CC2c1cccc(Cl)c1` (configuration not stated), the Potency entry was “inactive”.
The value for `CC(=O)NC(c1cccs1)c1cc(Br)c2cccnc2c1O` (configuration not stated) was “inactive”.
The same measure for `Cc1ccc(C(=O)OC(C)CN2CCOCC2)cc1` (configuration not stated): 22.4 µM (active); for `Cc1cc(-c2nnc(CCC(=O)NC(c3ccccc3)c3ccccc3)o2)no1`: “inactive”; for `COc1ccc(/C=C/c2c(-c3cccc(C)c3)oc3ccc(-c4ccc5c(c4)OCO5)cc23)cc1`: “inactive”.
As to `COc1cc(OC)c(C(=O)Nc2ccccc2-c2ccccc2)cc1OC`, the Potency is 15.8 µM (active).
The value for `Cc1nnnn1/C(=C\c1ccccc1)C(=O)OCC(=O)N1CC2(C)CC1CC(C)(C)C2` (configuration not stated) was “inactive”; that for `c1n[nH]c(NCc2ccc3c(c2)OCO3)n1` was “inactive”; that for `CCOc1ccc(-n2nc3ccc(NC(=O)c4ccc(OC)c(Cl)c4)cc3n2)cc1` was “inactive”.
On to `COc1ccc(CCNC(=S)N2CCN(S(=O)(=O)c3ccc(Cl)cc3)CC2)cc1`, for which the Potency entry is “inactive”.
As to `O=C(CCNC(=O)c1ccccc1)Nc1nc2ccccc2s1`, the Potency entry is “inactive”.
Turning to `N#Cc1nc(Cc2cccc3ccccc23)oc1NCc1ccc2c(c1)OCO2`, the Potency was 11.2 µM (active).
Take `CCOC(=O)C(=CNNc1ccsc1C(=O)OC)C(=O)OCC`: the Potency entry was “inactive”.
The value for `Cn1ncc2c(Nc3cccc4ccccc34)ncnc21` was “inactive”; that for `COc1cc2c(cc1OC)/C(=C/C(=O)c1ccc(NC(C)=O)cc1)NCC2` was “inactive”.
